Test results from paper PMC4336329 (PLoS ONE, 2015).
Screen size: about 310,000 compounds; about 14,000 (4.5%) showed an effect of 50% or more. The effect is printed as a negative number. This is one part of a sample in which strong results are shown more often than they occur.

molecular target: human ether-à-go-go-related gene (hERG) potassium channel (human, UniProt Q12809); assay: primary screen, population patch clamp on CHO cells stably expressing hERG; higher = less effect of the substance
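Note: peak tail current of the secondary pulse compared with the same well before compound.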

Sequence of human ether-à-go-go-related gene (hERG) potassium channel (Q12809 whole entry, looked up): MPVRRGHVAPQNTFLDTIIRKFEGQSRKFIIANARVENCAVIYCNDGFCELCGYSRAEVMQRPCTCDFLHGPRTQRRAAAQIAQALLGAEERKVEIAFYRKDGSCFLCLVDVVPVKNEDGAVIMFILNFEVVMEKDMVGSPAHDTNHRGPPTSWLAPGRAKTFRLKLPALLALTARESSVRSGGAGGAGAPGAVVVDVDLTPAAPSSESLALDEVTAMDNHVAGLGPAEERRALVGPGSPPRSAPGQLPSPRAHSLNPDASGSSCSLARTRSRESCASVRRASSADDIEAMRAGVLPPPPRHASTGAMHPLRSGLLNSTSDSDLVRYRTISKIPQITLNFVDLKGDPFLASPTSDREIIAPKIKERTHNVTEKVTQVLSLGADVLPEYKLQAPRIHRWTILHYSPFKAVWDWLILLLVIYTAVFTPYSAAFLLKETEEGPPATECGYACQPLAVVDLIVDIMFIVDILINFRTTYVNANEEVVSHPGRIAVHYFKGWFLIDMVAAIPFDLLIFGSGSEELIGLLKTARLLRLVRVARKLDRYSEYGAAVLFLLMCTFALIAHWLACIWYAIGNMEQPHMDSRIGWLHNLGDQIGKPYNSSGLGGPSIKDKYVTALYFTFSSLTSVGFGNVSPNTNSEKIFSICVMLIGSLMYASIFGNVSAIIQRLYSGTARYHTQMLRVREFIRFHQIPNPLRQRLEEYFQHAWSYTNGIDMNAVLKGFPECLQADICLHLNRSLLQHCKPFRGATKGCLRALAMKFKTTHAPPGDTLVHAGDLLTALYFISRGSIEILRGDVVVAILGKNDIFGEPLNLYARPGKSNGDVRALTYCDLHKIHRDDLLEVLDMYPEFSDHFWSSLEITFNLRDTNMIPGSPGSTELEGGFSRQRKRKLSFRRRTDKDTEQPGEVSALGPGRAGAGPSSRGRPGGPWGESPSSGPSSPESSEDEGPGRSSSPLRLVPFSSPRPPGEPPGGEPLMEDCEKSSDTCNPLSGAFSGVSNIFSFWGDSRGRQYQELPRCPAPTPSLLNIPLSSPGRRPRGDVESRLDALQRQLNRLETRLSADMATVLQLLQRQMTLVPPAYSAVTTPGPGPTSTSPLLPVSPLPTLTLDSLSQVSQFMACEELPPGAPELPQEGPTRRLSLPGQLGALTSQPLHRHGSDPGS

Going from `COc1ccc(CCNC(=O)c2sc3cc(C)ccc3c2Cl)cc1` to `COc1ccc(CN2CCN(Cc3cccc(OC)c3)C(CCO)C2)cc1` (stereo not shown), the “hERG current change (%, negative = inhibition) at 10uM” value falls from 3.77% to -45.8%.

Going from `CCn1c(SCC(=O)Nc2ccccc2C(=O)OC)nnc1-c1cccc(C)c1` to `Cc1ccccc1NC(=O)COC(=O)c1cc(=O)c2ccccc2o1`, the “hERG current change (%, negative = inhibition) at 10uM” value falls from -36.2% to -67.4%.

First: O=S(=O)(c1ccc(O)cc1)c1ccc(O)cc1
Second: O=C(c1cccc([N+](=O)[O-])c1)N1CCN(c2ccc(Cl)cc2)CC1
The “hERG current change (%, negative = inhibition) at 10uM” value of the first is higher: 16.9% for the first, -41.1% for the second.

First: CNC(=O)C(=O)NCC1CCCN1S(=O)(=O)c1cccs1 (stereo not shown)
Second: Cc1ccsc1/C=N/NC(=O)CNC(=O)c1ccc(S(=O)(=O)N2CCOCC2)cc1
The “hERG current change (%, negative = inhibition) at 10uM” value of the first is higher: 12.4% for the first, 2.86% for the second.

Going from `C=CCn1c(-c2cccnc2Cl)nc2ccccc21` to `O=C(CSc1ncnc2sccc12)Nc1ccccc1`, the “hERG current change (%, negative = inhibition) at 10uM” value rises from 8.48% to 21.2%.

Going from `Cc1nn(-c2cc(N3CCOCC3)ccc2[N+](=O)[O-])c(=O)c2ccccc12` to `Cc1c(C(=O)N2CCN(c3cccc(Cl)c3)CC2)cccc1[N+](=O)[O-]`, the “hERG current change (%, negative = inhibition) at 10uM” value falls from -4.66% to -42.5%.

Compared with `O=C([O-])/C=C1\CCCc2ccccc2C1O.[Na+]` (stereo not shown), `O=C(c1ccc([N+](=O)[O-])s1)N1CCN(c2ccccc2)CC1` is lower in “hERG current change (%, negative = inhibition) at 10uM” value: 18.4% for the first, -25.8% for the second.

Going from `O=C(C1CCN(S(=O)(=O)c2cccc3cccnc23)CC1)N1CCN(C2CCCCC2)CC1` to `Cc1ccc(S(=O)(=O)N2CCC(N3CCC(C)CC3)CC2)cc1`, the “hERG current change (%, negative = inhibition) at 10uM” value falls from -0.647% to -29.1%.

First: COc1ccc(/C=C/CN2CCN(Cc3ccc(F)cc3)C(CCO)C2)cc1 (stereo not shown)
Second: CCOc1ccc(CN2CCN(C/C=C/c3ccc(OC)cc3)CC2CCO)cc1 (stereo not shown)
The “hERG current change (%, negative = inhibition) at 10uM” value of the first is higher: -58.5% for the first, -88.7% for the second.

Going from `COc1cccc(CN2CCN(CC#Cc3ccccc3)CC2CCO)c1` (stereo not shown) to `COc1ccc(/C=C/CN2CCN(Cc3ccccc3)C(CCO)C2)cc1` (stereo not shown), the “hERG current change (%, negative = inhibition) at 10uM” value falls from -30.6% to -51.9%.

First: COC(=O)c1ccc(CN2CCN(Cc3ccc(F)cc3)C(CCO)C2)cc1 (stereo not shown)
Second: COc1cccc(CN2CCN(Cc3ccc(OC)c(OC)c3)CC2CCO)c1 (stereo not shown)
The “hERG current change (%, negative = inhibition) at 10uM” value of the first is higher: 10.1% for the first, -27.2% for the second.

First: CC(C)N1CCC(N2CCN(C/C=C/c3ccc(F)cc3)CC2CCO)CC1 (stereo not shown)
Second: COc1ccc(/C=C/CN2CCN(Cc3cccc(OC)c3)C(CCO)C2)cc1 (stereo not shown)
The “hERG current change (%, negative = inhibition) at 10uM” value of the first is higher: -6.87% for the first, -51.9% for the second.

Compared with `COC(=O)COc1ccc(-c2nccc(-c3ccccn3)n2)cc1`, `COc1ccc(NC(=O)c2cccnc2Sc2ccccc2)c(OC)c1` is lower in “hERG current change (%, negative = inhibition) at 10uM” value: 13.3% for the first, 7.52% for the second.

Compared with `CCN(CC(=O)Nc1ccccc1OC)C(=O)c1cc(-c2ccccc2)nn1-c1ccccc1`, `COc1ccccc1C(=O)NNC(=O)c1nn(Cc2ccccc2)c(=O)c2ccccc12` is higher in “hERG current change (%, negative = inhibition) at 10uM” value: -36.9% for the first, -14% for the second.

Compared with `COc1ccc(-c2noc(N3CCC(C(=O)NCc4ccccc4Cl)CC3)n2)cc1`, `COc1ccc(/C=C/CN2CCN(CCc3ccccc3)C(CCO)C2)cc1` (stereo not shown) is lower in “hERG current change (%, negative = inhibition) at 10uM” value: -11.9% for the first, -71.9% for the second.

Compared with `CCOC(=O)NC(=O)CSc1nc2ccc(C)cc2[nH]1`, `CCOC(=O)N1CCN(C(=O)c2cc3c(=O)n4cccc(C)c4nc3s2)CC1` is lower in “hERG current change (%, negative = inhibition) at 10uM” value: 8.02% for the first, -9.84% for the second.

First: COc1cc(/C=N/NC(=O)c2csc3c2CCCC3)ccc1OCCN1CCOCC1
Second: COc1ccc(/C=N/NC(=O)c2cccnc2)cc1O
The “hERG current change (%, negative = inhibition) at 10uM” value of the first is lower: -31.9% for the first, 11.1% for the second.

First: COc1ccc(C(=O)NNC(=O)CNC(=O)C2CCCCC2)cc1
Second: COc1ccc(NC(=O)C2CCC(CNS(=O)(=O)c3csc(C(N)=O)c3)CC2)cc1OC (stereo not shown)
The “hERG current change (%, negative = inhibition) at 10uM” value of the first is lower: 14% for the first, 15.3% for the second.

Compared with `OCC[C@H]1C[C@H](O)[C@@H](O)[C@@]2(CCCO2)O1`, `O=P(CCN1CCCCC1)(c1ccccc1)c1ccccc1` is lower in “hERG current change (%, negative = inhibition) at 10uM” value: 20.1% for the first, -5.98% for the second.

First: CC(C)CNc1nc(NC(C)(C)C)nc(Oc2ccc(=O)[nH]n2)n1
Second: CC(C)(C)NC(=O)Cn1nnc(-c2ccccc2Cl)n1
The “hERG current change (%, negative = inhibition) at 10uM” value of the first is higher: 9.66% for the first, 6.43% for the second.

First: CCCCc1cc(=O)oc2cc(C)cc(OC(C)C(=O)NCc3cccnc3)c12 (stereo not shown)
Second: Cc1cccc(C)c1NC(=O)COC(=O)c1cc(=O)c2ccccc2o1
The “hERG current change (%, negative = inhibition) at 10uM” value of the first is lower: -19.7% for the first, 5.2% for the second.

Going from `Cc1ccc(NC(=O)COC(=O)c2cc(=O)c3ccccc3o2)cc1F` to `COc1ccc2[nH]c(C(=O)Nc3ccc(F)cc3Br)cc2c1`, the “hERG current change (%, negative = inhibition) at 10uM” value falls from 12.9% to 11.7%.

First: CC1=C(C)C(=O)N(C(C)CCc2ccccc2)C1=O (stereo not shown)
Second: Cc1sc2nc(SCC(=O)NCc3ccco3)n(-c3ccccc3)c(=O)c2c1C
The “hERG current change (%, negative = inhibition) at 10uM” value of the first is lower: 4.9% for the first, 8.63% for the second.

First: COc1ccccc1N1CCN(C(=O)c2cc3c(=O)n4ccccc4nc3s2)CC1.Cl
Second: COc1ccccc1N1CCN(C(=O)c2cc3c(=O)n4cccc(C)c4nc3s2)CC1
The “hERG current change (%, negative = inhibition) at 10uM” value of the first is lower: -53.2% for the first, -11.2% for the second.

Going from `Cc1cccn2c(=O)c3cc(C(=O)N4CCN(Cc5ccccc5)CC4)sc3nc12` to `O=C(c1cc2c(=O)n3ccccc3nc2s1)N1CCN(Cc2ccccc2)CC1`, the “hERG current change (%, negative = inhibition) at 10uM” value rises from -79.7% to -27.7%.

Compared with `COC(=O)c1cc(C(=O)N2CCN(c3cccc(Cl)c3)CC2)cc([N+](=O)[O-])c1`, `COC(=O)c1cc(C(=O)N2CCN(c3cccc(C)c3C)CC2)cc([N+](=O)[O-])c1` is higher in “hERG current change (%, negative = inhibition) at 10uM” value: -59% for the first, -39.6% for the second.

Compared with `COC(=O)c1cc(C(=O)N2CCN(c3ncccn3)CC2)cc([N+](=O)[O-])c1`, `O=C(c1cccc([N+](=O)[O-])c1)N1CCN(c2cccc(Cl)c2)CC1` is lower in “hERG current change (%, negative = inhibition) at 10uM” value: -5.19% for the first, -57.4% for the second.

First: O=C(c1ccc([N+](=O)[O-])s1)N1CCN(c2cccc(Cl)c2)CC1
Second: COc1ccccc1N1CCN(C(=O)c2ccc([N+](=O)[O-])s2)CC1
The “hERG current change (%, negative = inhibition) at 10uM” value of the first is lower: -66.1% for the first, -54.5% for the second.

Compared with `CN1CCN(C(=O)c2cc3c(=O)n4ccccc4nc3s2)CC1`, `COc1ccccc1N1CCN(C(=O)c2ccc(Br)s2)CC1.Cl` is lower in “hERG current change (%, negative = inhibition) at 10uM” value: -2.57% for the first, -46.3% for the second.

First: CSc1ncccc1C(=O)OCC(=O)NC(C)(C)C
Second: COc1ccc(OC)c2sc(N3CCN(C(=O)c4ccc([N+](=O)[O-])s4)CC3)nc12
The “hERG current change (%, negative = inhibition) at 10uM” value of the first is higher: 10.5% for the first, -41.9% for the second.

With `Cc1ccc(N2CCN(C(=O)c3cccc([N+](=O)[O-])c3)CC2)cc1Cl` the “hERG current change (%, negative = inhibition) at 10uM” value was -19.1%.
